Results from PubChem BioAssay (EPA / NIEHS).
Records with an inconclusive call do not appear. Active and inactive are the calls of the source. The calls were made as follows: active = hit-call score of the fitted dose curve at least 0.9, where 1 is the maximum; inconclusive = response in the unintended direction; inactive = score below 0.9.

Legend:
[1] = target: human Protein Tyrosine Phosphatase Non-receptor Type 9 (PTPN9), PTPN9 (gene 5780) (UniProt P43378); experiment: NVS_ENZ_hPTPN9: NovaScreen (NVS) Enzymatic Assay for human Protein Tyrosine Phosphatase Non-receptor Type 9 (PTPN9) (AID 2283209)
human Protein Tyrosine Phosphatase Non-receptor Type 9 (PTPN9), PTPN9 (gene 5780), sequence (P43378 whole entry, looked up): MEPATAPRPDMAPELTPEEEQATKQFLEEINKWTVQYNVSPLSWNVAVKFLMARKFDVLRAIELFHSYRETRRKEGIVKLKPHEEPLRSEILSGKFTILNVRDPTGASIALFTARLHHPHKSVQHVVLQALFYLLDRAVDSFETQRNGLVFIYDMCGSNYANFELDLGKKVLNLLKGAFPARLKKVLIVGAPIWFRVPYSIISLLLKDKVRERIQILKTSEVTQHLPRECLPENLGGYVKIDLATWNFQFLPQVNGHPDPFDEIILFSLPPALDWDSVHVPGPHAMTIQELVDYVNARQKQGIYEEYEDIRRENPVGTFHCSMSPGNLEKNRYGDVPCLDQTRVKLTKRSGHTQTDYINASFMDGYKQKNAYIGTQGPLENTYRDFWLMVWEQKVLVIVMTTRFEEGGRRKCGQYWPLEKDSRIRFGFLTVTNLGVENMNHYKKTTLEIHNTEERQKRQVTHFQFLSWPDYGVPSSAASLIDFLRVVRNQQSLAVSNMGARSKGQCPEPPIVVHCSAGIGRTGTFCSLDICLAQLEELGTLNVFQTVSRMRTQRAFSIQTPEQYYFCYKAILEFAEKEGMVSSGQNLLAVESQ
How it was run: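 Sf9-expressed enzyme in a cell-free assay, fluorescence read 1.33 h after dosing with mobility-shift separation of substrate and product. Tested at 25 uM in duplicate, then up to 50 uM; signal loss versus DMSO.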

[2] = target: human Protein Tyrosine Phosphatase Receptor Type B (PTPRB), PTPRB (gene 5787) (UniProt P23467); experiment: NVS_ENZ_hPTPRB: NovaScreen (NVS) Enzymatic Assay for human Protein Tyrosine Phosphatase Receptor Type B (PTPRB) (AID 2283211)
human Protein Tyrosine Phosphatase Receptor Type B (PTPRB), PTPRB (gene 5787), sequence (P23467 whole entry, looked up): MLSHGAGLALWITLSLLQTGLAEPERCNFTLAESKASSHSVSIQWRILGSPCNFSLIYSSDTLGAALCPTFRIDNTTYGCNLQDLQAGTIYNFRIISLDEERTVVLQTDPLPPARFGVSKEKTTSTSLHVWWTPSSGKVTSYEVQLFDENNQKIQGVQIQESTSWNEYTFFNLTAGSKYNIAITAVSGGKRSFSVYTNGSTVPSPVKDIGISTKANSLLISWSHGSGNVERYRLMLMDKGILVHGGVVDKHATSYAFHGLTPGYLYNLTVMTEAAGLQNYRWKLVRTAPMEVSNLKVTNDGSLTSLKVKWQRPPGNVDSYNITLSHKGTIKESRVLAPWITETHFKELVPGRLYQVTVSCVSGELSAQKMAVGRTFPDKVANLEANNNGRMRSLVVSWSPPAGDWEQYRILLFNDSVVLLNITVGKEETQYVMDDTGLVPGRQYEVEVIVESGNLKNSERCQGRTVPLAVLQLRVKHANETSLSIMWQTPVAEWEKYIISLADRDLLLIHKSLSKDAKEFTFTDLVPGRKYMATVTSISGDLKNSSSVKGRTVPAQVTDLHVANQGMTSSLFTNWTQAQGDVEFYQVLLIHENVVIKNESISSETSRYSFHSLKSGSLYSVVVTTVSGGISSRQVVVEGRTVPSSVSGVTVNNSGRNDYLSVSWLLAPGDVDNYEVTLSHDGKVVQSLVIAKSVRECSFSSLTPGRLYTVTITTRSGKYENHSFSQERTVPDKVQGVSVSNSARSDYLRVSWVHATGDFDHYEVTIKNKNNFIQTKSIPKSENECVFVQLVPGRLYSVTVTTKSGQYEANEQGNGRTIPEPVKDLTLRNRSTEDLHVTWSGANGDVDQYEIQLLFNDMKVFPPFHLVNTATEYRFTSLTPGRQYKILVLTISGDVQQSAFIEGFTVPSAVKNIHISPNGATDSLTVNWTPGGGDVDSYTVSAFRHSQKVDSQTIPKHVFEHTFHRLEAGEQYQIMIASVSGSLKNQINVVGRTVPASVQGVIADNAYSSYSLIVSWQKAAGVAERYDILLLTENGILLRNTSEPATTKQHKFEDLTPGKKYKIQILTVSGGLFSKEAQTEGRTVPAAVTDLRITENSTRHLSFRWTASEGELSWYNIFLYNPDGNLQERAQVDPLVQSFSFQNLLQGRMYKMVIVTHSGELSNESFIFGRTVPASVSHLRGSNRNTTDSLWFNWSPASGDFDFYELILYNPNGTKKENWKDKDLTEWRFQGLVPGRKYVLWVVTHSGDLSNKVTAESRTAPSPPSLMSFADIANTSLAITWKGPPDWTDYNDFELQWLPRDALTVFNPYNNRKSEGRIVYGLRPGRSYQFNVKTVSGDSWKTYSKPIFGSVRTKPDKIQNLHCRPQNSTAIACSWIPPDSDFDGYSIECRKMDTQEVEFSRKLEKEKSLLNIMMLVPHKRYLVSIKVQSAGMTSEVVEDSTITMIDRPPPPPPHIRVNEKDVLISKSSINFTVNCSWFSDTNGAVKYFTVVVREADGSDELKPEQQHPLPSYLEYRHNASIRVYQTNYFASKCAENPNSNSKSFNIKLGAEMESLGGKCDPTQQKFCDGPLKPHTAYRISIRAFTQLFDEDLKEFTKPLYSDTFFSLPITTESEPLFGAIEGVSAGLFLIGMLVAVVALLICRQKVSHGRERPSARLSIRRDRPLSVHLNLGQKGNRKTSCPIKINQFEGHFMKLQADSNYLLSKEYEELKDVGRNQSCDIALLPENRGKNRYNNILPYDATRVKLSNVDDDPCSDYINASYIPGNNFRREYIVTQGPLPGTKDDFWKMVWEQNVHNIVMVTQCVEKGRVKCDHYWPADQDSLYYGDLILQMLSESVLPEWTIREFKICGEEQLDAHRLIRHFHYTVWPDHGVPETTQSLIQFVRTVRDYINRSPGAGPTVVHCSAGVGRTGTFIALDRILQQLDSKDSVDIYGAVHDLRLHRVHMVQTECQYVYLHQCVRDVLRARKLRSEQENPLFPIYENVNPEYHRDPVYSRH
How it was run: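 Recombinant human PTPRB with a fluorescent substrate, product separated by electrophoretic mobility shift; read 1 h after dosing. Primary screen in duplicate at 25 uM; actives then retested in concentration series; loss of signal versus DMSO.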

[3] = target: human Protein Tyrosine Phosphatase Receptor Type F (PTPRF), PTPRF (gene 5792) (UniProt P10586); experiment: NVS_ENZ_hPTPRF: NovaScreen (NVS) Enzymatic Assay for human Protein Tyrosine Phosphatase Receptor Type F (PTPRF) (AID 2283213)
human Protein Tyrosine Phosphatase Receptor Type F (PTPRF), PTPRF (gene 5792), sequence (P10586 whole entry, looked up): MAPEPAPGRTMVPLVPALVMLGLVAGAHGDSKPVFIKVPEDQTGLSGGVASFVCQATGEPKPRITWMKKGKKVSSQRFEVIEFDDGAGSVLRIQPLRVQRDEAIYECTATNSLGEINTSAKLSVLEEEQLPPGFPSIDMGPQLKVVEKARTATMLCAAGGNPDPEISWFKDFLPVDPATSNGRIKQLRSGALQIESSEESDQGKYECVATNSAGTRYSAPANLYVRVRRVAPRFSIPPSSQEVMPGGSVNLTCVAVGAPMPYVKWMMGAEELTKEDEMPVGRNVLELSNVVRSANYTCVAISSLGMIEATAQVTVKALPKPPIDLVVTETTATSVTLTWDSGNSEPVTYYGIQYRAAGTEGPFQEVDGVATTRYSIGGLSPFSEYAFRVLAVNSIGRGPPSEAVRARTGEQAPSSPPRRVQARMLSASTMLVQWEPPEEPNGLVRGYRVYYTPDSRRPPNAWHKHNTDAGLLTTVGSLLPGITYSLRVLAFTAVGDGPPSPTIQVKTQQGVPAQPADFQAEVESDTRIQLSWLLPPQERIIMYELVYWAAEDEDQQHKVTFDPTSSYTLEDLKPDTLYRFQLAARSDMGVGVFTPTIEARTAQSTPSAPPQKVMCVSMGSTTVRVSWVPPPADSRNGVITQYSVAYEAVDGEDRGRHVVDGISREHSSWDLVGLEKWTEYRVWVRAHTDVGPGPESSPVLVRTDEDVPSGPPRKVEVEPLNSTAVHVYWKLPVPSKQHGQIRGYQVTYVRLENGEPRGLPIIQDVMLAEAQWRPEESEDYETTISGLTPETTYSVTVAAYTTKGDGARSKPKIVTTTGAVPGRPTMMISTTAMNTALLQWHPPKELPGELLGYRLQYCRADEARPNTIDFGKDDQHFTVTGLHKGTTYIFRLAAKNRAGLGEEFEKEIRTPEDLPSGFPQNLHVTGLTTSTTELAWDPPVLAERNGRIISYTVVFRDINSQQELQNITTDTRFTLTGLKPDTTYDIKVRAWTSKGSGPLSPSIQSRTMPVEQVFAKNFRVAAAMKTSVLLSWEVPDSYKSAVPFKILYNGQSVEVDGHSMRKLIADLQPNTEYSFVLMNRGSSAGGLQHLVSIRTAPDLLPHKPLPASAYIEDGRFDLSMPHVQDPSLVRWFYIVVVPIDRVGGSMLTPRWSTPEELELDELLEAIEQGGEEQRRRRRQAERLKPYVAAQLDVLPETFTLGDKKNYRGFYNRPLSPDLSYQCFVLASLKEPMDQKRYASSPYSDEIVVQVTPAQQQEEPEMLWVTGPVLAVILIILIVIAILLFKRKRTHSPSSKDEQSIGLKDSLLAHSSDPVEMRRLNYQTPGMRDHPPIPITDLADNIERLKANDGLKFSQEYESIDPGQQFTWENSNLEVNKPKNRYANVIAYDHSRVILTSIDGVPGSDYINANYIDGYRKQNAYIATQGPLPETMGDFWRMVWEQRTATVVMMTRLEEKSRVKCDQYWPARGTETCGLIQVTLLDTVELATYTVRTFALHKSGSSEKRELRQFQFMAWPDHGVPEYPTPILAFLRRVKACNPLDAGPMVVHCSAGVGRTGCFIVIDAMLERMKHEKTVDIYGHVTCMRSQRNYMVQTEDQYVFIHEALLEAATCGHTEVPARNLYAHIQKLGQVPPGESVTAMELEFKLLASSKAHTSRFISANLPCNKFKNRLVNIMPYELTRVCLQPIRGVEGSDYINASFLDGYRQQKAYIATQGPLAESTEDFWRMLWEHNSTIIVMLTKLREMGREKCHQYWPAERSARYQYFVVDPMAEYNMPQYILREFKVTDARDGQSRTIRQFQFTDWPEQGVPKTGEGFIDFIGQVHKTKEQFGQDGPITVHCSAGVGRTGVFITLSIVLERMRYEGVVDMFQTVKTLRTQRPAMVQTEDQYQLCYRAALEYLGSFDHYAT
How it was run: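 Cell-free fluorescence enzyme assay with recombinant protein and substrate; product separated by electrophoretic mobility shift. Read 1 h after dosing, single 25 uM duplicate screen, then concentration-response up to 50 uM; loss of signal vs DMSO.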

Q: Which outcome [1] does the source give for O=C(Oc1ccccc1)c1cccc(C(=O)Oc2ccccc2)c1 here?
A: Its outcome is “inactive”.

Q: With O=C(O)CC(O)(CC(=O)O)C(=O)O as the compound, how does the outcome [1] read?
A: Its outcome is “inactive”.

Q: CCCCC(CC)CO (stereo not given) was tested. Which outcome [2] did it give?
A: Its outcome is “inactive”.

Q: CN(C)C(=O)NC1(c2ccccc2)CCN(CCC[C@]2(c3ccc(Cl)c(Cl)c3)CCCN(C(=O)c3ccccc3)C2)CC1 was tested. Which outcome [3] did it give?
A: The outcome was “inactive”.

Q: Which outcome [3] does the source give for COc1ccc(OC(F)(F)F)cc1CN[C@H]1CCCN[C@H]1c1ccccc1 here?
A: Its outcome is “inactive”.
